Source: PubChem BioAssay (EPA / NIEHS)
Results filed as inconclusive are left out. Active and inactive are the calls of the source. How the source made its calls, unless noted: active means hit-call score of the fitted dose curve at least 0.9, where 1 is the maximum; inactive means score below 0.9.

Columns and labels:
[1] = CCTE_Harrill_HTTr_CellCount_MCF7: CCTE's Cell Proliferation Assessment for the High-Throughput Transcriptomics (HTTr) Platform, Harrill Lab (AID 2284012; active means hit-call score of the fitted dose curve at least 0.9, where 1 is the maximum;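 further: cells exposed to compound for six hours; intended direction is loss of nuclei count meaning fewer cells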)
Outline: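 Cell count from high-content imaging of Hoechst-labeled nuclei serves as viability/growth readout. Chemicals were applied to MCF-7 cells in eight concentrations for six hours, with fitting in both directions relative to DMSO.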

[2] = CCTE_Shafer_MEA_acute_burst_number: CCTE's Neural Acute Assay for Single-Electrode Bursts, Shafer Lab (AID 2284013)
Outline: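 Primary rat cortical neurons on 16-electrode MEA wells, DIV 13 or 15, exposed to compound (0.03-40 uM; ≥3 wells); 40-min recordings at 37 C before and after treatment. Burst count expressed as percent change from baseline, DMSO as negative control.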

[3] = CCTE_Shafer_MEA_acute_burst_duration_mean: CCTE's Neural Acute Assay for Mean Burst Duration, Shafer Lab (AID 2284014);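 further: hits are decreases in mean burst duration relative to DMSO controls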
Outline: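 Mean burst duration was compared between a 40 min baseline and a 40 min recording in the presence of compound (0.03-40 uM, 37 C), giving percent change per well. Cultures were rat cortical neurons at DIV 13 or 15; wells needed ≥10 active electrodes.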

[4] = CCTE_Shafer_MEA_acute_per_burst_spike_number_mean: CCTE's Neural Acute Assay for Average Number of Spikes Per Burst, Shafer Lab (AID 2284015);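 further: hits are decreases in mean spikes per burst versus baseline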
Outline: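 Percent change in mean spikes per single-electrode burst is compared between a 40 min baseline and a 40 min recording with compound (0.03-40 uM). Cultures were rat cortical neurons on MEA plates at DIV 13 or 15, recorded at 37 C, with DMSO as the negative control.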

[5] = CCTE_Shafer_MEA_acute_interburst_interval_mean: CCTE's Neural Acute Assay for Mean Interburst Interval, Shafer Lab (AID 2284016);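 further: percent change of mean interburst interval versus each well's own pre-dose baseline; curves fitted for decrease in interburst interval relative to DMSO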
Outline: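 Percent change in mean single-electrode interburst interval was calculated per well from 40 min recordings before and after compound (0.03-40 uM). Recordings were made at 37 C on rat cortical cultures at DIV 13 or 15, with spikes detected at 8x rms threshold.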

[6] = CCTE_Shafer_MEA_acute_burst_percentage_mean: CCTE's Neural Acute Assay for Percentage of Spikes in a Burst, Shafer Lab (AID 2284017);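 on AC50: curve fitted for loss of signal so potency reflects decreased burst percentage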
Outline: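 Well-level mean burst percentage from a 40-min recording after compound (0.03-40 uM) expressed as percent change from a 40-min baseline at 37C. Cultures: primary rat cortical neurons on MEA, dosed on DIV 13 or 15; fitted downward relative to DMSO.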

[7] = CCTE_Shafer_MEA_acute_burst_percentage_std: CCTE's Neural Acute Assay for Standard Deviation of Burst Percentage, Shafer Lab (AID 2284018);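 further: fitted in the negative direction so actives lower burst percentage SD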
Outline: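 Value is percent change from baseline in the across-electrode SD of spikes-in-bursts percentage, wells with >/= 10 active electrodes. Acute 40-min exposure to 0.03-40 uM on DIV 13 or 15 rat cortical cultures, recorded at 37 C after 40-min baseline.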

[8] = CCTE_Shafer_MEA_acute_per_network_burst_spike_number_mean: CCTE's Neural Acute Assay for Average Number of Spikes in a Network Burst, Shafer Lab (AID 2284019);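 on AC50: curve fitted for loss of signal so actives reduce spikes per network burst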
Outline: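 Percent change from baseline in mean spikes per network burst, spikes detected at 8x rms noise. Each compound at 0.03-40 uM in at least three wells of rat cortical cultures, recorded 40 min before and 40 min during exposure.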

[9] = CCTE_Shafer_MEA_acute_per_network_burst_spike_number_std: CCTE's Neural Acute Assay for Standard Deviation of Number of Spikes in a Network Burst, Shafer Lab (AID 2284020);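 further: fitted for decrease in spike-number SD versus DMSO so actives lower it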
Outline: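 Endpoint: percent change from 40 min baseline in standard deviation of spikes per network burst, after 40 min compound exposure (0.03-40 uM, 37 C). Cortical rat neurons on MEA at DIV 13 or 15; spikes detected at 8x rms noise, 300-5000 Hz band-pass.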

[10] = CCTE_Shafer_MEA_acute_per_network_burst_electrodes_number_mean: CCTE's Neural Acute Assay for Mean Number of Electrodes in a Network Burst, Shafer Lab (AID 2284021);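 further: curves fitted for decreases only so hits reduce electrodes per burst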
Outline: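 Readout: % change in mean electrodes active per network burst, post- vs pre-treatment, each well. Spikes detected at 8x rms noise after 300-5000 Hz band-pass; rat cortical cultures, DIV 13/15, compounds 0.03-40 uM, DMSO baseline.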

[11] = CCTE_Shafer_MEA_acute_network_burst_percentage: CCTE's Neural Acute Assay for Percentage of Network Bursts, Shafer Lab (AID 2284022);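 further: curves fitted for loss so actives lower network burst percentage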
Outline: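 Rat cortical cultures, DIV 13/15; 20 min equilibration, 40 min baseline, compound 0.03-40 uM, 40 min recording, 37 C. Spikes: 300-5000 Hz band-pass, threshold 8x rms noise. Readout: % change in network-burst spike fraction; loss direction vs DMSO.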

[12] = CCTE_Shafer_MEA_acute_cross_correlation_area: CCTE's Neural Acute Assay for Area of Cross Correlation, Shafer Lab (AID 2284024);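 further: rat primary cortical neuron networks on 48-well MEA at DIV 13 or 15 with 40 min exposure; area under pooled inter-electrode spike cross-correlation near zero lag as percent change from own baseline; curves fitted for loss of cross-correlation area so actives lower synchrony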
Outline: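 Rat cortical cultures, DIV 13/15, MEA; spikes detected at 8x rms noise (300-5000 Hz band-pass). Compound 0.03-40 uM, ≥3 wells each. Readout: % change in pooled inter-electrode cross-correlation area vs own baseline; DMSO negative control.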

[13] = CCTE_Shafer_MEA_acute_synchrony_index: CCTE's Neural Acute Assay for Synchrony, Shafer Lab (AID 2284027);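 further: network synchrony index of spontaneous spiking in primary rat cortical neurons on MEAs; fitted for loss of signal so actives lower synchrony relative to DMSO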
Outline: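 The synchrony index is taken as percent change per well between a 40 min baseline and a 40 min recording with compound (0.03–40 uM), at 37C. Rat cortical cultures on multiwell MEAs at DIV 13 or 15, spike threshold 8× rms noise.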

[14] = target: Estrogen receptor (Homo sapiens) (UniProt P03372); assay: CCTE_Deisenroth_AIME_384WELL_LUC_Active: CCTE's 384-well Estrogen Receptor Transactivation Assay with AIME metabolic competence (ERTA luciferase; metabolism positive), Deisenroth Lab (AID 2284030; active means hit-call score of the fitted dose curve at least 0.9, where 1 is the maximum)
Estrogen receptor (Homo sapiens), sequence (P03372 whole entry, looked up): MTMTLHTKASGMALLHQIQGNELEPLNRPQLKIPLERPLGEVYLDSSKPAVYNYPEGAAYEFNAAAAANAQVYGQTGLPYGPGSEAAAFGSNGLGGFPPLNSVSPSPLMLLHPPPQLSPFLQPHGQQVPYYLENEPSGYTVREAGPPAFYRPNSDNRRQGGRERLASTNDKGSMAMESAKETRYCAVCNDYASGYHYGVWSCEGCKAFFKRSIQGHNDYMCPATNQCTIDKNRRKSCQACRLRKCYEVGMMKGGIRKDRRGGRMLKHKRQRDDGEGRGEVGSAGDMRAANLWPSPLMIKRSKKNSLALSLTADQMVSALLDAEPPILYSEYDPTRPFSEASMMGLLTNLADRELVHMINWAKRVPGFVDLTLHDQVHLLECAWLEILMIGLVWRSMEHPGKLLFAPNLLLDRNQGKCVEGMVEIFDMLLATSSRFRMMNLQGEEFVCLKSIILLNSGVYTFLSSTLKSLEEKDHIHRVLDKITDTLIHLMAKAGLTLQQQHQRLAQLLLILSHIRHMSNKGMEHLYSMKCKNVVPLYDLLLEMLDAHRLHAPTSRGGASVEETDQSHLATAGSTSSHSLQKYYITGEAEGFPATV
Outline: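 Readout: bioluminescent luciferase induction in VM7Luc4E2 cells 24 hour after receiving medium from a 2 h rat hepatic S9 (induced, alginate microsphere) metabolism step. Concentrations 0.002 - 200 uM; activity scaled to 17beta-estradiol positive control.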

[15] = CCTE_Shafer_MEA_dev_firing_rate_mean: CCTE's Neural Network Formation Assay for Mean Firing Rate, Shafer Lab (AID 2284031)
Outline: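 Spike frequency (spikes/recording length, averaged over active electrodes) was recorded on days 5, 7, 9 and 12 and collapsed to AUC; rat cortical cultures received compound continuously over 12 days of network development.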

[16] = CCTE_Shafer_MEA_dev_per_burst_spike_percent: CCTE's Neural Network Formation Assay for Percent of Spikes in a Burst, Shafer Lab (AID 2284032)
Outline: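 Value is trapezoidal AUC over recordings on days 5, 7, 9 and 12 of the well-mean fraction of spikes falling in single-electrode bursts; rat cortical cultures exposed continuously from plating, treatment renewed DIV 5 and 9, fitted downward against DMSO.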

Measured: AC50

CCCOC(=O)c1ccc(C(=O)OCCC)nc1
inactive: [1]

C#C[C@]1(O)CC[C@H]2[C@@H]3CCC4=CC(=O)CC[C@@H]4[C@H]3CC[C@@]21CC
inactive: [1]

CC(=O)[C@H]1CC[C@H]2[C@@H]3CCC4=CC(=O)CC[C@]4(C)[C@H]3CC[C@]12C
inactive: [1]

CC(C)CCCCCCc1ccc(O)cc1
active: [2] 6.34 µM | [5] 7.29 µM | [6] 12.6 µM | [7] 32.5 µM | [13] 16 µM
inactive: [1] | [3] | [4] | [8] | [9] | [10] | [11] | [12]

CC(C)(C)[C@@H](O)[C@@H](Cc1ccc(Cl)cc1)n1cncn1
active: [3] 25.1 µM
inactive: [1] | [2] | [4] | [5] | [6] | [7] | [8] | [9] | [10] | [11] | [12] | [13]

N#CSCSc1nc2ccccc2s1
inactive: [1] | [2] | [3] | [5] | [12] | [14]
active: [4] 20 µM | [6] 25.5 µM | [7] 32.7 µM | [8] 11.6 µM | [9] 20 µM | [10] 27.2 µM | [11] 37.2 µM | [13] 28.6 µM

CN(C)C(=O)Nc1ccc(Cl)c(Cl)c1
inactive: [1]

O=C(O)c1ccccc1
inactive: [1] | [2] | [3] | [4] | [5] | [6] | [7] | [8] | [9] | [10] | [11] | [12] | [13] | [14] | [15] | [16]

OB(O)O
inactive: [1] | [2] | [3] | [4] | [5] | [6] | [7] | [8] | [9] | [10] | [11] | [12] | [13] | [15] | [16]
